# Measured values from paper PMC4552634, “A New Set of Chemical Starting Points with Plasmodium falciparum Transmission-Blocking Potential for Antimalarial Drug Discovery” (PLoS ONE, 2015).
# Among all 13,000 compounds or so, about 3,200 (25%) showed an effect of 50% or more. The list shows a part of the results.
# Tested on: P. falciparum stage V gametocytes
# Design: BacTiter-Glo ATP luminescence viability of purified stage V gametocytes in 384-well plates, per cent inhibition versus DMSO
# Settings: 48 h, 5 µM; inhibitor
row,Structure (SMILES),% Inhibition [%]
1,CS(=O)(=O)c1ccc(CNCc2cccc(-c3cccc(-c4nc5ccc(F)cc5[nH]4)c3)c2)cc1 [TCMDC-132907],-11.65
2,Clc1ccc(OCCC2CCN(CCCCCCCN3CCC(CCOc4ccc(Cl)c(Cl)c4)CC3)CC2)cc1Cl [TCMDC-138967],119.8
3,OC1CCCN(Cc2cccc(-c3ccc(-c4nc5ccc(C(F)(F)F)cc5[nH]4)cc3)c2)C1 (stereo not drawn) [TCMDC-133814],-59.43
4,Cc1noc(C)c1-c1cccc(CNCc2cccc(-c3cccc(-c4nc5ccccc5[nH]4)c3)c2)c1.O=C(O)C(F)(F)F [TCMDC-133065],2.097
5,COc1ccc2[nH]cc(C3CCN(Cc4ccc(NC(=O)c5ccc(-c6ccccc6)cc5)cc4)CC3)c2c1 [TCMDC-139069],7.748
6,Cc1[nH]c(C)c(-c2ccc(-c3ccccc3C(F)(F)F)nc2)c(=O)c1Br [TCMDC-135881],80.96
7,CCCC(CNCc1cccc(C)c1)CNc1cc(=O)c2ccccc2[nH]1 (stereo not drawn) [TCMDC-139435],10.27
8,COc1ccccc1-c1cccc2c(NC(=O)Nc3ccc4nccc(N5CCN(C)CC5)c4c3)ccnc12 [TCMDC-139384],-27.38
9,Cl.O=C(Oc1ccc(C2CNCCc3c2cc(OC(=O)c2ccc(O)cc2)c(OC(=O)c2ccc(O)cc2)c3Cl)cc1)c1ccc(O)cc1 (stereo not drawn) [TCMDC-141978],49.99
10,NC1CCCN(Cc2cccc(-c3ccc(-c4nc5ccc(C(F)(F)F)cc5[nH]4)cc3)c2)C1 (stereo not drawn) [TCMDC-133839],50.43
11,Nc1ncc(-c2ccc(F)cc2)cc1-c1nc2ccc(Cl)cc2[nH]1 [TCMDC-138810],-32.19
12,O=C(O)c1ccc2nc(-c3ccc(-c4ccccc4)cc3)n(C3CCN(Cc4ccc(-c5ncc[nH]5)cc4)CC3)c2c1 [TCMDC-134669],12.72
13,Cc1cc(NN=Cc2ccccc2F)c2ccccc2n1 [TCMDC-123982],-9.703
14,COc1ccc(-c2nc(NC(=O)CSc3ccc([N+](=O)[O-])cc3)sc2C)cc1 [TCMDC-124323],91.56
15,NC(=O)c1sc(-n2cnc3ccc(OCC4CCNCC4)cc32)cc1OCc1ccccc1C(F)(F)F [TCMDC-135173],107
16,CC(C)(C)OC(=O)NCc1ccc(Nc2nnc(-c3cccc(OCC(=O)NCc4cc(C(F)(F)F)cc(C(F)(F)F)c4)c3)o2)cc1 [TCMDC-134993],101.9
17,N=C(N)NCCCN(Cc1ccccc1)c1ccc(Cl)cc1 [TCMDC-131839],47.9
18,CCCS(=O)(=O)N1CCC(CO)(Cc2ccccc2C(F)(F)F)CC1 [TCMDC-124652],66.01
19,CN(c1cc(NC(=O)c2cccs2)ccn1)C1CCN(Cc2cccc(F)c2)CC1 [TCMDC-135010],5.779
20,COc1ccc2nccc([C@@H](O)CN3CCC(NC(=O)C(c4cc5ccccc5s4)N4CCN(c5ccccc5OC)CC4)CC3)c2c1 (stereo partly drawn) [TCMDC-140998],-1.294
21,COCCN1CCN(Cc2ccc(-c3ccc(-c4nc5ccc(F)cc5[nH]4)cc3)cc2)CC1 [TCMDC-133022],-25.91
22,CC(C)C[C@H](Nc1ccnc(NCC2CCCCC2)n1)C(=O)NCCc1ccccc1 [TCMDC-134713],-30.95
23,Cc1cc(Nc2cccc(Cl)c2)nc2ccc(NC(=O)c3ccc(=O)[nH]c3)cc12 [TCMDC-125285],-92.28
24,c1cncc(-c2cc(N3CCc4ccccc4C3)nc(-c3ccncc3)n2)c1 [TCMDC-125419],60.68
